The sample as a whole holds a higher share of hits than the screen did.
Shiga toxin inh – A qHTS for Small Molecule Inhibitors of Shiga Toxin. Vero cells, Shiga toxin protein synthesis inhibition reporter. 290,000 compounds, 9.2% hits. inhibition, % at 38.7 µM; in the data active = inhibition mostly above about 28%, no sharp cut-off; inactive = mostly below about 43%; note: 0% is about no effect
Giardia FBPA inh – qHTS Assay for Inhibitors of Fructose-1,6-bisphosphate Aldolase from Giardia Lamblia | A8B2U2 | purified Giardia FBPA | Potency, µM (titrated, usually from 59.6 µM), for the others: top-dose activity, negative = inhibition, usual class: inhibitors | 290,000 compounds, 0.71% hits | AID 2451, 2010; note: potency is the fitted concentration of half-maximal effect; % is set by controls: 0 for no effect and ±100 for the full control effect; nearly all actives have a fitted effect of over 55% in size
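40 nM FBPA preincubated 10 min at RT with compound (up to 57.5 uM final), then substrate plus GAPDH/TPI/NAD/arsenate coupling and diaphorase/resazurin added. Fluorescence read after 20 min at RT, 525/598 nm.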
Cycloheximide cs – Cycloheximide Counterscreen for Small Molecule Inhibitors of Shiga Toxin; cell reporter, cycloheximide protein synthesis inhibition counterscreen; max response, %; 300,000 compounds, 12% hits; AID 2314, 2010; in the data active = max response mostly above about 13%, no sharp cut-off; inactive = mostly below about 14%; note: read at 38.3 µM for the half of the compounds with a filed dose; 0% is about no effect
LmPK inhibitor – qHTS Assay for Inhibitors of Leishmania Mexicana Pyruvate Kinase (LmPK); 290,000 compounds, 0.37% hits; Q27686; Potency, µM (titrated, usually from 57.5 µM), for the others: top-dose activity change, negative = inhibition, actives largely listed as inhibitors; purified LmPK, Kinase-Glo ATP luminescence, 1 h; note: potency is the fitted concentration of half-maximal effect; % is set by controls: 0 for no effect and ±100 for the full control effect
Target sequence (Q27686 whole entry, looked up): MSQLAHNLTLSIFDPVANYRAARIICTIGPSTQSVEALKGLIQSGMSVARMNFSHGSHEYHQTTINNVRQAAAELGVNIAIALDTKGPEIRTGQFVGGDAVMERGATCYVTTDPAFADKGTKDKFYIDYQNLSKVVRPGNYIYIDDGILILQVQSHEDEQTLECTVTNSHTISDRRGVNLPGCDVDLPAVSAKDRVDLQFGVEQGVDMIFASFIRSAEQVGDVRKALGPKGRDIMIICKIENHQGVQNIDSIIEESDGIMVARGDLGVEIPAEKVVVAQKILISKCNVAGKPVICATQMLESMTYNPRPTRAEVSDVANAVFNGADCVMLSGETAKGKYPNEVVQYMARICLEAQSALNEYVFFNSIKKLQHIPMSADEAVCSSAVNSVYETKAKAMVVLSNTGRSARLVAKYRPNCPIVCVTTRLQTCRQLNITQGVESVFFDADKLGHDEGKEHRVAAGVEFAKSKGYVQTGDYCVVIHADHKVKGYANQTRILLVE
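In 50 mM imidazole pH 7.2 with 7 mM MgCl2, LmPK (0.1 nM) turned over PEP (0.5 mM) and ADP (0.1 mM) for 1 h at room temperature. Luciferase read-out of ATP.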
Sm TGR block – qHTS Assay for the Inhibitors of Schistosoma Mansoni Peroxiredoxins; Potency, µM (doses to about 114 µM), inactives show at the highest dose activity change, negative = inhibition, hits mostly inhibitors; 360,000 compounds, 3% hits; purified TGR, DTNB reduction, TNB absorbance 405 nm; Schistosoma mansoni thioredoxin glutathione reductase (TGR), Q962Y6; note: potency is the fitted concentration of half-maximal effect; % is set by controls: 0 for no effect and ±100 for the full control effect; nearly all actives have a fitted effect of over 60% in size
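TGR 20 nM + NADPH 100 uM (dispensed conc.), cpd preinc 15 min RT; start with NADPH (500 uM addition) then DTNB (15 mM addition). Kinetic TNB absorbance, 405 nm filter. Four-parameter Hill fit across titration.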
TbPYK inhibitor – qHTS of Trypanosoma Brucei Inhibitors | pyruvate kinase (Trypanosoma brucei), Q57TT1 | TbPYK enzyme, Kinase-Glo Plus ATP luminescence, 45 min | Potency, µM (doses to about 76.8 µM), for inactives: at the highest dose activity, negative = inhibition, usual class: inhibitors | 410,000 compounds, 0.12% hits; note: potency is the fitted concentration of half-maximal effect; % is set by controls: 0 for no effect and ±100 for the full control effect; nearly all actives have a fitted effect of over 50% in size
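Enzyme and substrate buffer are dispensed first and compound is pin-transferred. ADP at 130 uM final then starts the reaction, which runs 45 min at room temperature. Detection reagent is added for 10 min before luminescence is imaged.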
* = called active by the depositor; [ ] = another dose, or the depositor's remark. Unless noted, calls come from the whole dose curve; as a rule, active = well fitted curve in the direction sought with a large enough effect; inconclusive = small, poorly fitted or top-dose-only effect, or another doubt; inactive = no such curve, though single readings can be large; an effect the other way counts as inactive or inconclusive.

How did COc1ccc(NC(=O)c2cnn(-c3ccccc3)c2C)cc1OC do in these assays?
Shiga toxin inh: 79.9*; Giardia FBPA inh: 4.8%; Cycloheximide cs: 38.7*; LmPK inhibitor: -12.0%; Sm TGR block: 0.0%; TbPYK inhibitor: -2.9%

Results for Cc1ccc(CNC(=O)C2CCC(=O)N(CCc3ccccc3)C2)s1 (centres undefined) ?
Shiga toxin inh: 34.3; Giardia FBPA inh: 9.7%; Cycloheximide cs: 54.4*; LmPK inhibitor: -0.6%; Sm TGR block: -24.5%; TbPYK inhibitor: 0.0%

How did Cc1csc(NC(=O)Cc2c(F)cccc2Cl)n1 do in these assays?
Giardia FBPA inh: -1.2%; Cycloheximide cs: 34.9*; LmPK inhibitor: -6.0%; Sm TGR block: 5.6%; TbPYK inhibitor: 3.6%

How did COc1cc2[nH]c(Cl)c([N+](=O)[O-])c2cc1OC do in these assays?
Shiga toxin inh: -3.0; Giardia FBPA inh: 5µM*; Cycloheximide cs: -0.7; LmPK inhibitor: 2.0%; Sm TGR block: 2µM*; TbPYK inhibitor: inconclusive

What do the screens show for `COCCCNC(=O)c1ccc(Cn2c(=O)c3ccccc3n(CC(N)=O)c2=O)cc1`?
Sm TGR block: -2.4%; TbPYK inhibitor: -8.3%

How did CCc1ccc2ncc3c(-c4ccc(F)cc4)nn(CC(=O)NC4CCCCC4)c3c2c1 do in these assays?
Sm TGR block: 6.5%; TbPYK inhibitor: 7.0%

How did O=C(/C=C/c1cccs1)N1CCN(Cc2ccc3c(c2)OCO3)CC1 do in these assays?
Shiga toxin inh: 12.9; Giardia FBPA inh: 3.8%; Cycloheximide cs: -0.9; LmPK inhibitor: -4.3%; Sm TGR block: -2.8%; TbPYK inhibitor: -10.1%

Results for O=C(Nc1nnc(-c2ccc(Cl)cc2)o1)c1cccc(N2C(=O)CCC2=O)c1 ?
Shiga toxin inh: 7.3; Giardia FBPA inh: 27.5%; Cycloheximide cs: 1.4; LmPK inhibitor: -4.9%; Sm TGR block: -14.8%; TbPYK inhibitor: -3.5%

Results for CC/C(=N\NC(=O)c1c[nH]c2ccccc12)c1cccs1 ?
Shiga toxin inh: 61.4*; Giardia FBPA inh: -12.3%; Cycloheximide cs: 61.7*; LmPK inhibitor: -1.2%; Sm TGR block: -3.0%; TbPYK inhibitor: 5.4%

What do the screens show for `CCCOC(=S)NC(=O)c1sc2ccccc2c1Cl`?
Shiga toxin inh: 63.3*; Giardia FBPA inh: -15.0%; Cycloheximide cs: 39.8*; LmPK inhibitor: -2.6%; Sm TGR block: -0.5%; TbPYK inhibitor: -15.1%

Results for Cc1ccc(S(=O)(=O)Nc2ccc(O)c3ccccc23)c(C)c1 ?
Shiga toxin inh: 28.0; Giardia FBPA inh: inconclusive; Cycloheximide cs: 11.8; LmPK inhibitor: 8.91µM*; Sm TGR block: 8.91µM*; TbPYK inhibitor: -20.3%

How did Cc1nn(-c2ccc(N3CCCC3)nn2)c(C)c1CCC(=O)Nc1ccccc1 do in these assays?
Sm TGR block: -1.7%; TbPYK inhibitor: -4.0%

What do the screens show for `Cc1cccc(-c2cc(C(=O)Nc3ccncc3)c3ccccc3n2)c1`?
Shiga toxin inh: -1.5; Giardia FBPA inh: 8.9%; Cycloheximide cs: 8.4*; LmPK inhibitor: 0.3%; Sm TGR block: -9.8%; TbPYK inhibitor: 5.9%

How did O=C(Nc1cccc(OCc2cc(=O)n3ccccc3n2)c1)Nc1cccc(C(F)(F)F)c1 do in these assays?
Sm TGR block: 6.6%; TbPYK inhibitor: -8.5%

What do the screens show for `CCOc1ccc(Nc2oc(/C=C/c3cc(OC)c(OC)c(OC)c3)nc2C#N)cc1`?
Sm TGR block: 0.0%; TbPYK inhibitor: 0.2%

What do the screens show for `CC(C)(C)N1CC(COc2ccccc2)OC1=O` (centres undefined)?
Shiga toxin inh: 23.1; Giardia FBPA inh: 4.9%; Cycloheximide cs: 20.7*; LmPK inhibitor: 7.2%; Sm TGR block: -16.7%; TbPYK inhibitor: -9.8%

Screening data (PubChem)
